{
  "source": "PubChem BioAssay (NCATS)",
  "note": "Several values for one entry are separate records, joined by “and”; a condition that tells them apart may be missing. Equal values may be shown once. Results filed as inconclusive are left out. A number with no mark means an inactive call. Activity calls are given as the source filed them. Calls come from the whole dose curve; as a rule, active = well fitted activation curve with a large enough effect; inconclusive = small, poorly fitted or top-dose-only effect; inactive = flat fitted curve, though single readings scatter. Potency is the fitted concentration of half-maximal effect.",
  "data": [
    {"experiment": "Cell Proliferation Assay against the TMD8 Cell Line (Caspase readout at 16 hrs) (AID 651712)", "conditions": "TMD8 lymphoma cells, caspase activation luminescence; series mostly up to 46.1 µM; caspase activation: at the top concentration", "excerpt": "One class of targeted therapeutics showing early clinical success in killing of ABC DLBCL lines are small molecule inhibitors of the Bruton tyrosine kinase (BTK) 11. Thus, we chose to investigate what additional compounds, if any, would synergize with the BTK inhibitor Ibrutinib (PCI-32765).\nPrior to any combination assays, using an NCATS developed oncology compound library called the Mechanism of Interrogation Plate (MIPE), two well studied ABC DLBCL lines (TMD8 and HBL1) were screened using a cell viability assay (CellTiterGlo) and a 12-point titration series for each single agent. These initial experiments offered insight into the concentration range that offered the best coverage of activity and non-activity to assure relevant data is generated. In addition to the viability signature associated with this library, we examined the apoptotic response of each agent versus the TMD8 line as judged by caspase 3/7 activation. Activity was assayed at both 8 and 16 hour time-points to gain an appreciation of which agents induced an apoptotic response in a reasonable timeframe from a therapeutic exposure perspective. MIPE was also assayed for single agent viability in a human mesenchymal stem cell (hMSC) line as a surrogate of each library members potential therapeutic index.\nThe combination plates were then generated by choosing 20 of the best compounds from this single agent screen and plated in the presence of the BTK inhibitor. The first analysis was carried out using 6x6 dose response blocks for each of the 20 compounds. […] In addition to the cell viability assay, the parallel caspase 3/7 activation and viability in hMSC assays were carried out in the 10x10 format.\nA total of 500 log growing TMD8 cells are seeded per well in 5 uL of a RPMI with glutamine (or Glutamax), without phenol red plus 5% FBS and 1X Pen/Strep into 1536 -solid white high base tissue culture treated Greiner One Bio Plates (789173-F) using a multidrop combi dispenser and a small sterile cassette. Compounds and controls totaling 23nL per well (negative control DMSO and positive control 9.2 uM Bortezomib-final) are immediately added to the plates using a 1536 head pin tool from Kalypsys. The plates are then covered with stainless steel gasket lids from Kalypsys and incubated for either 16 hours at 37C under 95% relative humidity with 5% CO2. After the desired incubation time, the plates are removed and allowed to reach room temperature before 3 uL of the Caspase Glo reagent (Promega) is added using an Aurora Flying Reagent Dispenser Bioraptor. The plates are then spun at 1000 rpms to remove bubbles and incubated for 15 minutes at room temperature before read on a ViewLux using a luminescent filter with a 10 second exposure. The relative luciferase units are used to calculated percent activity using DMSO as 0% and Bortezomib as 100%.", "units": {"caspase activation": "%"}, "values": [
      {"smiles": "O=C(O)[C@H](Cc1c[nH]c2ccccc12)N1C(=O)c2ccccc2C1=O", "caspase activation": 1.52},
      {"smiles": "Cc1ccc(C(N)=O)cc1Nc1nccc(-c2cn(C(C)C)c3cnccc23)n1", "Potency": "2.64 µM (active)"},
      {"smiles": "O=C(C=Cc1c(C(=O)O)[nH]c2cc(Cl)cc(Cl)c12)Nc1ccccc1", "caspase activation": -0.0957},
      {"smiles": "Nc1nc(Nc2ccc(S(N)(=O)=O)cc2)nn1C(=O)c1c(F)cccc1F", "Potency": "5.26 µM (active)"},
      {"smiles": "CC(=O)SC[C@@H](C)C(=O)N1CCC[C@H]1C(=O)N[C@@H](Cc1ccccc1)C(=O)O", "caspase activation": 1.27},
      {"smiles": "Nc1cc(C(F)(F)F)c(-c2cc(N3CCOCC3)nc(N3CCOCC3)n2)cn1", "Potency": "2.09 µM (active)"},
      {"smiles": "Nc1nc(-c2nn(Cc3ccccc3F)c3ncccc23)nc(N)c1N1CCOCC1", "caspase activation": -0.783},
      {"smiles": "COc1ccc2c(c1)CC[C@@H](CN(C)CC(=O)O)[C@H]2c1ccccc1", "caspase activation": 1.07},
      {"smiles": "CCN(CC)CCCCNc1ncc2cc(-c3cc(OC)cc(OC)c3)c(NC(=O)NC(C)(C)C)nc2n1", "caspase activation": -0.896},
      {"smiles": "Cn1cc(-c2[nH]c3cc(NC(=O)[C@H](N)C4CCCCC4)cc4c3c2C=NNC4=O)cn1", "Potency": "0.166 µM (active)"},
      {"smiles": "COCCn1c2c([n+](Cc3cnccn3)c1C)C(=O)c1ccccc1C2=O", "caspase activation": -9.11},
      {"smiles": "CC(C)=CCCC(C)=CCCC(C)=CCSc1ccccc1C(=O)O", "caspase activation": 4.59},
      {"smiles": "NC(=O)c1c(OCc2c(F)cc(Br)cc2F)nsc1NC(=O)NCCCCN1CCCC1", "caspase activation": 1.67},
      {"smiles": "CC(C)[C@H](C(=O)Nc1ccc(C(=O)NO)cc1)c1ccccc1", "Potency": "0.166 µM (active)"},
      {"smiles": "CCCCN1CCC(CNC(=O)c2c3n(c4ccccc24)CCCO3)CC1", "caspase activation": 3.69},
      {"smiles": "O=C(Nc1cc(C(F)(F)F)cc(C(F)(F)F)c1)c1cc(Cl)ccc1O", "Potency": "0.296 µM (active)"},
      {"smiles": "Nc1nccc(Oc2ccc(NC(=O)c3c[nH]cc(-c4ccc(F)cc4)c3=O)cc2F)c1Cl", "caspase activation": 1.17},
      {"smiles": "Nc1ccccc1NC(=O)c1ccc(CNc2nccc(-c3cccnc3)n2)cc1", "Potency": "20.9 µM (active)"},
      {"smiles": "COc1cc(C(C)C)c2c(c1)S(=O)(=O)N(COc1cc(=O)n3cccc(OCCN4CCCCC4)c3n1)C2=O", "caspase activation": 27.9},
      {"smiles": "CCN1CCN(CC(=O)Nc2ccc(-c3cccc4c(=O)cc(N5CCOCC5)oc34)c3sc4ccccc4c23)CC1", "Potency": "0.469 µM (active)"},
      {"smiles": "Cn1c(=O)n(-c2ccc(C(C)(C)C#N)cc2)c2c3cc(-c4cnc5ccccc5c4)ccc3ncc21", "Potency": "20.9 µM (active)"},
      {"smiles": "Cc1[nH]c2ccccc2c1CCNCc1ccc(C=CC(=O)NO)cc1", "Potency": "0.0332 µM (active)"},
      {"smiles": "COc1cc2c(Oc3ccc(-c4cnc(Nc5ccc(F)cc5)n(C)c4=O)cc3F)ccnc2cc1OCCCN1CCOCC1", "Potency": "16.6 µM (active)"},
      {"smiles": "CC[C@H](CO)Nc1nc(NCc2ccccc2)c2ncn(C(C)C)c2n1", "Potency": "0.935 µM (active)"},
      {"smiles": "C#Cc1cccc(Nc2ncnc3cc(OC)c(OCCCCCCC(=O)NO)cc23)c1", "Potency": "0.148 µM (active)"},
      {"smiles": "CC(=O)OCCN1C(=O)c2c(C)nc3ccc(S(=O)(=O)N4CCOCC4)cc3c2C1=O", "caspase activation": 1.04},
      {"smiles": "N#CCNC(=O)c1ccc(-c2ccnc(Nc3ccc(N4CCOCC4)cc3)n2)cc1", "Potency": "5.26 µM (active)"},
      {"smiles": "COC(=O)c1ccc2c(C(=Nc3ccc(N(C)C(=O)CN4CCN(C)CC4)cc3)c3ccccc3)c(O)[nH]c2c1", "Potency": "0.469 µM (active)"},
      {"smiles": "CCCCc1nc2cc(C=CC(=O)NO)ccc2n1CCN(CC)CC", "Potency": "0.332 µM (active)"},
      {"smiles": "COc1cc2c(Oc3ccc(NC(=O)C4(C(=O)Nc5ccc(F)cc5)CC4)cc3F)ccnc2cc1OCCCN1CCOCC1", "caspase activation": 3.26},
      {"smiles": "COc1cc2nccc(Oc3ccc(NC(=O)C4(C(=O)Nc5ccc(F)cc5)CC4)cc3)c2cc1OC", "Potency": "26.4 µM (active)"},
      {"smiles": "O=C(C=Cc1cccnc1)NCCCCC1CCN(C(=O)c2ccccc2)CC1", "caspase activation": 7.58},
      {"smiles": "CC(=O)c1c(C)c2cnc(Nc3ccc(N4CCNCC4)cn3)nc2n(C2CCCC2)c1=O", "Potency": "18.7 µM (active)"},
      {"smiles": "O=C(NCCCNc1nc(Nc2cccc(NC(=O)N3CCCC3)c2)ncc1I)c1cccs1", "Potency": "13.2 µM (active) and 5.9 µM (active)"},
      {"smiles": "COc1ccc(C=Cc2cc(OC)c(OC)c(OC)c2)cc1O", "Potency": "0.0015 µM (active)"},
      {"smiles": "CN(C)CCCN=c1c2ccccc2n(C)c2[nH]c(=O)n(C)c(=O)c12", "Potency": "20.9 µM (active)"},
      {"smiles": "O=c1[nH]nc(Sc2ncc([N+](=O)[O-])s2)n1-c1ccc2c(c1)OCCO2", "caspase activation": -8.38},
      {"smiles": "CC(C)(C)OC(=O)Nc1ccc(-c2cc(C(=O)NCCCCCCC(=O)NO)no2)cc1", "Potency": "1.32 µM (active)"},
      {"smiles": "N#Cc1c(O)c2c(-c3ccc(-c4ccccc4O)cc3)csc2[nH]c1=O", "caspase activation": 6.4},
      {"smiles": "CC(=O)OCC(=O)[C@@]1(O)[C@H](C)C[C@H]2[C@@H]3C=C(C)C4=Cc5c(cnn5-c5ccccc5)C[C@]4(C)[C@@H]3[C@@H](O)C[C@@]21C", "Potency": "20.9 µM (active)"}
    ]}
  ]
}
